Laboratory results as given in PubChem BioAssay.
Results with a measured potency or affinity are listed apart. Calls of active or inactive are those of the source.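 How the source made its calls: active means earlier screen potentiator hit that boosts the TRPC4 ion channel at some dose, with a dose response; inactive means no potentiation, no dose response, or not a prior hit.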

Molecular target: Short transient receptor potential channel 4 (Mus musculus) (UniProt Q9QUQ5)
Test: TRPC4 positive allosteric modulators, dose response, cell-based, HEK293 TRPC4/mu-opioid, Fluo-4 calcium, EC20 DAMGO (AID 434941);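 further: calcium entry triggered by an EC20 dose of DAMGO at the co-expressed mu-opioid receptor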
Details: HEK293 TRPC4/mu-opioid cells, Fluo-4 calcium fluorescence; series mostly up to 20 µM; potentiation ratio: at the top concentration

Sequence of Short transient receptor potential channel 4 (Mus musculus) (Q9QUQ5 whole entry, looked up): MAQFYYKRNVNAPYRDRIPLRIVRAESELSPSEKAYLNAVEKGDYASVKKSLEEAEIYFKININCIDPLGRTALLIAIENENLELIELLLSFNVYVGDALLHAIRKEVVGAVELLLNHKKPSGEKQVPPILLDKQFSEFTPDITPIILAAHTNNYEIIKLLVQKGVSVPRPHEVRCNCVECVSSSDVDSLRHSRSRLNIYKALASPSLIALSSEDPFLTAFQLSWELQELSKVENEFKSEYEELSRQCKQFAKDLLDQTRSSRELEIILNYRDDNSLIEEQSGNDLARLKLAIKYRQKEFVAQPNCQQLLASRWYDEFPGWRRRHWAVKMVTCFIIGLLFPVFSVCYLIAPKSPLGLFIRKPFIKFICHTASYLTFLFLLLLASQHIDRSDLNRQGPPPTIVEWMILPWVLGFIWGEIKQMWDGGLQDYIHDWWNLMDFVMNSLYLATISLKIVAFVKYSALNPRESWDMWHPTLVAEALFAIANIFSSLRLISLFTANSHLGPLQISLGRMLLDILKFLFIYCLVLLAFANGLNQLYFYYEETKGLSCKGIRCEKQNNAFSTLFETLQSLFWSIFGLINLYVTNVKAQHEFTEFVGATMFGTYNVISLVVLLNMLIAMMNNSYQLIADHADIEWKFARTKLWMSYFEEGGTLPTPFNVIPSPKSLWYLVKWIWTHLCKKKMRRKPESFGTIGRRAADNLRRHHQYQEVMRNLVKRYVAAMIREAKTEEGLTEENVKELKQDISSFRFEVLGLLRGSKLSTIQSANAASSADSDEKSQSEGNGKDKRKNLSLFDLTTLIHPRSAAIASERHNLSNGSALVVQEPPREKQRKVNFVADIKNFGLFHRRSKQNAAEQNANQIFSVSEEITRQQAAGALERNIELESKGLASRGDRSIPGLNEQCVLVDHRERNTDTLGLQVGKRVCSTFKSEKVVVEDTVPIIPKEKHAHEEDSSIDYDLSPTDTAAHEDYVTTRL

Potentiation ratio, inactive:
COc1ccc(C(CNC(=O)COc2ccccc2OC)N(C)C)cc1OC (centres undefined) -17.7
COc1ccc(C(CNC(=O)CCOc2ccccc2)N(C)C)cc1 (centres undefined) -22.6
CN(C)C(CNc1ccc(C(F)(F)F)cn1)c1ccccc1 (centres undefined) -33
Fc1ccc(-n2cc(CNCCc3cccnc3)c(-c3ccccc3Cl)n2)cc1 -56.6
CCOC(=O)c1ccc(NC(=O)NCCc2cnc[nH]2)cc1 -14.4
CN1CCN(C(=O)c2cccn(Cc3c(Cl)cccc3Cl)c2=O)CC1 -9.98
Cc1sc2ncnc(NCC(c3ccccc3)N(C)C)c2c1C (centres undefined) -24.1
O=C(O)C1C2C=CC(C2)C1C(=O)N1CCN(C/C=C/c2ccccc2)CC1 (centres undefined) -20.1
CCCCN(CC)CCNC(=O)c1cc2c(-c3ccc(Cl)cc3)nn(C)c2s1 -26.8
O=C(Nc1ccncc1)c1ccc(Cl)c(S(=O)(=O)N2CCc3ccccc32)c1 -43.9
COc1ccc(CCN(C)C(=O)C2CCCN(C3CCN(Cc4ccccc4)CC3)C2)cc1OC (centres undefined) -4.05
Cc1cc(C)cc(NC(=S)N2CCN(c3ncc(C(F)(F)F)cc3Cl)CC2)c1 -18.7
COc1ccc(C(CNC(=O)Cc2ccc(-c3ccccc3)cc2)N(C)C)cc1 (centres undefined) -16.5
O=c1c(Cc2ccccc2)c(O)ccn1CCc1cnc[nH]1 -24.9
COc1ccc(C(=O)NNC(=S)NC(=O)c2cccs2)cc1 -45.1
CCC(=O)NC(C)C(c1cccs1)N1CCN(c2ccccc2)CC1 (centres undefined) -17.6
NCCCNC(=O)c1cc2ccccc2[nH]1 -59.5
Cn1c2ccccc2c(=O)c2c(=O)n(C3CCCCC3)c(-c3ccco3)nc21 27.4

outcome, inactive:
CC(=O)OCC[N+](C)(C)C
